# Only some compounds are listed: those with a hit (about 3% of all), similar ones and a draw of the others.
# Nrf2 block = Nrf2 pathway inhibition. hit rate 2.1% among 360,000. Potency, µM (doses to about 46 µM), most hits filed as inhibitors. A549 ARE-Fluc reporter, luciferase luminescence, 18-24 h. AID 504444; also: nearly all actives have a fitted effect of over 60% in size
#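 Two sequential reads on A549 ARE_Fluc cells exposed to compound for 18-24 h: a CellTiter-Fluor fluorescence read for viability, then a luciferase luminescence read for Nrf2/ARE activity.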
# GALK inh = blocks human galactokinase activity | Purified GALK, Kinase-Glo residual ATP luminescence | hit rate 0.007% among 270,000 | P51570 | Potency, µM (series often up to 57.5 µM), hits mostly inhibitors
# Target sequence (P51570 whole entry, looked up): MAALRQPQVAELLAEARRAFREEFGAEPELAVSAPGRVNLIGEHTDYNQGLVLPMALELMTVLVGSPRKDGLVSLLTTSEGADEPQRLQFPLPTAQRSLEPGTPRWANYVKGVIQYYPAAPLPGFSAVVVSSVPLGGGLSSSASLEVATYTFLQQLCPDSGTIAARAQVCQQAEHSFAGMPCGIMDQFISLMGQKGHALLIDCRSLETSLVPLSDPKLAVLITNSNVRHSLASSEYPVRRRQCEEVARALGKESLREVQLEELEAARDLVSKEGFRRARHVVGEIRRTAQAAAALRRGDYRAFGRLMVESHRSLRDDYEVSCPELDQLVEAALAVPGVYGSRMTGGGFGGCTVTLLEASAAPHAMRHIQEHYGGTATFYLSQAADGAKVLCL
#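 Luminescence from leftover ATP (Ultra-Glo luciferase/luciferin) served as read-out after a 1 h room-temperature reaction of 5 nM GALK with 35 uM ATP and 100 uM galactose.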
# A549 viability = counter-screen for Nrf2 inhibitors: cytotoxicity in A549 cells; A549 ARE-Fluc cells, CellTiter-Fluor viability, 18-24 h; Potency, µM (series often up to 46 µM), actives largely listed as inhibitors; hit rate 0.16% among 390,000; AID 504648
#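 A549 ARE-Fluc cells in 5% FBS OPTI-MEM, 5000 cells/well, rested 2 h then exposed to compounds in concentration-response for 18-24 h at 37 °C. Viability by CellTiter-Fluor fluorescence (Ex 405/Em 525) after 30 min; luciferase luminescence (BugLite, 15 min, RT) read afterwards.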
# Nrf2 ARE act = Nrf2 pathway activation | hit rate 0.31% among 410,000 | AREc32 ARE-luciferase reporter (MCF7-derived line), luminescence, 24 h | Potency, µM (top dose mostly 46.1 µM), most hits filed as activators | AID 624171; also: nearly all actives have a fitted effect of over 65% in size
#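 Each well held 1000 AREc32 cells, which were incubated with compound for 24 hr at 37 deg C after overnight attachment, and ARE reporter activity was quantified by firefly luciferase luminescence.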
# TrxR1 substrate = rat thioredoxin reductase 1 substrate activity; purified TrxR1 substrate turnover, NADPH consumption readout; Potency, µM (highest dose often 114 µM); hit rate 0.01% among 390,000; AID 588456; also: nearly all actives have a fitted effect of over 50% in size
#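 Rat TrxR1, dispensed at 90 nM, was prereduced with 400 uM NADPH (final) for 5 min at ~22 deg C, then incubated with compound 15 min before 400 uM selenite. A first-read NADPH fluorescence drop versus no-compound background flagged substrates.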
# rTrxR1 inhibitor = blocks rat thioredoxin reductase 1; O89049; recombinant rTrxR1, NADPH fluorescence consumption, selenite substrate; Potency, µM (top dose mostly 114 µM), actives largely listed as inhibitors; hit rate 1% among 390,000; AID 588453; also: nearly all actives have a fitted effect of over 65% in size
#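 Rat TrxR1 (90 nM in the dispensed reagent) was pre-reduced with 400 uM NADPH for 5 min at room temperature, then incubated with compound for 15 min. After 400 uM selenite was added, NADPH fluorescence (Ex 340/Em 450 nm) was followed for 8 min.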
# A number is an active result; . = inactive; ? = inconclusive; / = no result given; [ ] = remark or other dose. Calls follow the shape of the dose curve; as a rule, active = well fitted curve in the direction sought with a large enough effect; inconclusive = small, poorly fitted or top-dose-only effect, or another doubt; inactive = no such curve, though single readings can be large; an effect the other way counts as inactive or inconclusive.
SMILES,Nrf2 block,GALK inh,A549 viability,Nrf2 ARE act,TrxR1 substrate,rTrxR1 inhibitor
CCCN1CCN(C(=O)c2cc(COc3ccc4ncccc4c3)on2)CC1,5.2µM,.,.,.,.,.
Cc1cccc(N(C(=O)CNC(=O)c2ccco2)C(C(=O)NC2CCCCC2)c2cccnc2)c1 (centres undefined),.,.,.,.,.[0.0914 µM],.
C/C(=N\Nc1ccc2nncn2n1)c1ccc(Cl)s1,.,.,.,7.9µM,.,.
Nc1nc(N)c2c(Oc3ccc(F)cc3)cccc2n1,/,/,/,/,.,.
CCOc1ccc(Cl)cc1C1CC(=O)Nc2cc(OC)c(OC)c(OC)c21 (centres undefined),.,/,.,.,.,.
C=CCOc1c(Br)cc(CNc2ccc(NC(=O)C(C)C)c(OC)c2)cc1OC,9.2µM,.,.,.,.,.
CC(C)c1ccc(NC(=O)CSc2n[nH]c(=O)n2Cc2ccco2)cc1,10.3µM,.,.,.,.,.
O=C(NC1CCCCC1)C(c1cccnc1)N(C(=O)CCl)c1cccc(Cl)c1 (centres undefined),?,.,.,12.6µM,.,6.31µM
Cc1cccc(S(=O)(=O)C(C#N)c2nc3ccccc3nc2N2CC(C)OC(C)C2)c1 (centres undefined),16µM,.,.,.,.,.
Cc1cc(C)n(CC(=O)NNC(=O)COc2ccc(F)cc2Br)n1,.,/,.,.,.,.
COc1ccccc1CCNC(=O)CCSc1nc(-c2ccco2)cc(C(F)(F)F)n1,18µM,.,.,.,.,.
Cc1ccc(Cl)cc1N1CCN(CCNC(=O)Nc2ccccc2Cl)CC1,?,/,.,.,.,.
O=CNC1c2ccccc2CCc2ccccc21,.,/,.,.,.[11.4 µM],.[11.4 µM]
COC(=O)c1sccc1NC(=O)c1ccco1,.,.,.,11µM,.,.
Cc1c(N=Nc2c(-c3ccc([N+](=O)[O-])cc3)[nH]n(C(N)=S)c2=O)cccc1[N+](=O)[O-],18µM,.,?,.,.,.
COc1cc2nc(NC3CCN(Cc4ccccc4)CC3)nc(N3CCCN(C)CC3)c2cc1OC,/,/,/,/,.,.
COc1ccccc1CNC(=O)C(NS(=O)(=O)c1ccc2c(c1)CCN2C(C)=O)C(C)C (centres undefined),.,/,.,.,.,.
Cc1c(C(=O)Nc2ccncc2)sc2nc(-c3ccccc3)cn12,10.3µM,.,.,.,.,.
Cc1sc2ncnc(N3CCC(C(=O)N(C)CC(=O)Nc4ccccc4Br)CC3)c2c1C,?,.,.,.,.,.
CC1(C)CC(N2CCOCC2)=CC(=[N+]2CCOCC2)C1,.,.,.,.,.,.
CCn1c2ccccc2c2cc(/C=C3/C=Cc4ccccc43)ccc21,/,/,/,/,.,.
CC(=O)Nc1cccc(C(=O)/C=C/c2ccc[nH]2)c1,.,.,.,.,.,71µM
Cc1ccc(N2C(=O)C3C4C=CC(CNC(=S)N5CCN(c6cccc(C)c6)C(C)C5)(O4)C3C2=O)cc1 (centres undefined),.,.,.,.,.,15.8µM
CC(=O)Nc1ccc(OC2=NS(=O)(=O)c3ccccc32)cc1,?,/,.,/,/,/
COc1cccc(CNC(=O)C2CCN(S(=O)(=O)c3c(C)noc3/C=C/c3cccs3)CC2)c1,.,/,.,.,.,.
SMILES,Nrf2 block,GALK inh,A549 viability,Nrf2 ARE act,TrxR1 substrate,rTrxR1 inhibitor
Cc1noc(/C=C/c2ccccc2F)c1S(=O)(=O)N1CCC(C(=O)NCC(C)c2ccccc2)CC1 (centres undefined),/,/,.,.,.,.
COc1ccc2nc(NC(=O)C3CC(=O)N(c4ccc5c(c4)OCCO5)C3)sc2c1 (centres undefined),?,/,.,.,.,.
CCCCCS(=O)(=O)c1oc(-c2cccs2)nc1S(=O)(=O)c1ccc(C)cc1,.,/,.,.,.,1.6µM
COC(=O)c1ccc(NC(=O)CSc2ccc(-c3cccs3)nn2)cc1,.,/,.,.,.,.
COc1ccc(Cl)cc1NC(=O)CN(c1cc(C)cc(C)c1)S(=O)(=O)c1c(C)n[nH]c1C,?,/,.,.,.,.
COc1cc(C#Cc2c(-c3ccccc3)n(C)c3ccccc23)cc(OC)c1,.,/,.,.,.,45µM
COc1ccccc1CNC(=O)CCn1c(=O)c2ccccc2n(CC(=O)Nc2ccc(C)cc2Cl)c1=O,.,/,.,.,.,.
COc1ccc(-c2noc(-c3nnn(-c4ccc(C(C)C)cc4)c3C)n2)cc1OC,?,/,.,.,.,.
CCOC(=O)C(C(=O)OCC)C(Nc1cccc(Br)c1)c1ccccc1 (centres undefined),18.4µM,.,?,?,.,?
Cc1ccccc1-c1nc2c(=O)n(C)c(=O)nc-2n(C)n1,2.31µM,/,4.11µM,/,12.6µM,14.1µM
CCCc1nc2c(=O)n(C)c(=O)nc-2n(C)n1,23.1µM,1.78µM,6.51µM,.,?,.
COc1ccc(CNc2nc(-c3ccco3)nn2C(=O)c2ccccc2Cl)cc1,?,/,.,.,.,.
CCOc1ccc(CNC(=O)c2ccc(-c3nc(CSc4ccc(C)cc4)c(C)o3)cc2)cc1,.,/,.,.,.,.
O=C(Nc1ccccn1)c1csc2c1CCCC2,?,.,.,5.01µM,.,.
N#Cc1cc(Oc2cccc3cccnc23)c(-n2nnc3ccccc32)cc1C#N,/,.,.,.,.,71µM
Nc1c(C(=O)Nc2ccc(OC(F)(F)F)cc2)sc2nc(-c3ccncc3)ccc12,6.51µM,/,.,.,.,.
c1ccc2nc(-c3nccs3)ccc2c1,?,.,.,.,.,.
CC12CCC(=O)C=C1C(O)CC1C2CCC2(C)C1CCC2(O)C(=O)CO (centres undefined),.,/,.,.,.,.
O=C(On1c(-c2ccccc2)nc2ccccc2c1=O)c1ccco1,.,.,.,.,.,5.01µM
O=C(COc1ccccc1Cl)NCCNC(=O)c1cccnc1,.,.,.,.,.,.
Cc1ccc(NC(=S)Nc2ccc(C(C)C)cc2)cc1S(=O)(=O)N1CCCCCC1,11.6µM,.,?,.,.,.
COc1ccc(NC(=O)CSc2nnc3ccc(-c4ccccn4)nn23)cc1OC,.,/,.,.,.,.
Cc1cccc(NC(=O)c2ccc(N(Cc3ccccc3)S(C)(=O)=O)cc2)c1,?,/,.,?,.,.
Cc1ccc(S(=O)(=O)CC(CN2CCOCC2)N2CCOCC2)cc1 (centres undefined),.,.,.,.,.,.
C/C=C1\COC(C(=O)NCc2ccccc2)(C(F)(F)F)C=C1C=C(C)C (centres undefined),.,/,.,.,.,3.16µM
Cc1ccccc1NS(=O)(=O)c1ccc(N2CCCC2=O)cc1,?,.,.,.,.,.
O=C(CSc1cccc[n+]1[O-])Nc1cc2c(cc1Cl)C(=O)c1ccccc1C2=O,?,.,.,.,.,.

# Assay outcomes (PubChem)
